Source: PubChem BioAssay (NCATS)
Inconclusive results are not listed. A call without a number means that no potency is given here. Activity calls are given as the source filed them. Unless noted, calls follow the shape of the dose curve; as a rule, active = well fitted curve in the direction sought with a large enough effect; inconclusive = small, poorly fitted or top-dose-only effect, or another doubt; inactive = no such curve, though single readings can be large; an effect the other way counts as inactive or inconclusive.

Assays:
[1] = molecular target: Mitogen-activated protein kinase 10 (Mus musculus) (UniProt Q61831); assay: JNK3 AlphaScreen Assay (AID 530; active = well fitted curve in either direction with a large enough effect, not every such curve was filed as active;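 also: kinase came from lysate of stimulated human HepG2 cells; signal reports phosphorylation of biotinylated GST-cJun 1-79 at Ser73 with 10 µM ATP; series mostly up to about 57 µM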)
Outline: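 Room-temperature AlphaScreen kinase assay; pre-activated HepG2 lysate as JNK3 source, biotin-GST-cJun(1-79) substrate, 10 uM ATP, compound 15 min preincubation.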

[2] = molecular target: Cytochrome P450 3A4 (Homo sapiens) (UniProt P08684); assay: qHTS Assay for Inhibitors and Substrates of Cytochrome P450 3A4 (AID 884); also: potency is read from the fitted curve at half-maximal effect; nearly all actives have a fitted effect of over 50% in size
Outline: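 20 nM human CYP3A4 with 25 uM Luciferin-PPXE (at KM) in 200 mM KPO4, preincubated 10 min with compound; NADPH regeneration started a 60 min RT reaction. Luciferin detected by luminescence, normalized to 57 uM ketoconazole as full inhibition.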

[3] = molecular target: Cytochrome P450 3A4 (Homo sapiens) (UniProt P08684); assay: qHTS Assay for Activators of Cytochrome P450 3A4 (AID 885); also: nearly all actives have a fitted effect of over 65% in size
Outline: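 Quantitative HTS format: compounds preincubated with 20nM human CYP3A4 and Luciferin-PPXE substrate at KM, reaction started by NADPH regeneration, stopped after 60 min, luciferase luminescence read 20 min later.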

[4] = molecular target: 3',5'-cyclic-AMP phosphodiesterase 4B (Homo sapiens) (UniProt Q07343); assay: qHTS Assay for Inhibitors of PDE-IV (AID 607; active = well fitted activation curve with a large enough effect in the main read-out, with a control signal flat, not every such curve was filed as active)
Outline: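 Live HEK293 cells with a modified cyclic nucleotide-gated (CNG) channel report intracellular cAMP via membrane-potential dye fluorescence (ex 535/em 590 nm). Endogenous PDE-IV was targeted. Compounds were tested at up to 22.9 uM final; RO 20-1724 100 uM served as control.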

[5] = molecular target: Cytochrome P450 2C9 (Homo sapiens) (UniProt P11712); assay: qHTS Assay for Inhibitors and Substrates of Cytochrome P450 2C9 (AID 883); also: potency is read from the fitted curve at half-maximal effect; nearly all actives have a fitted effect of over 60% in size
Outline: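 Inhibition of CYP2C9 is scored as loss of luminescence, with 57uM sulphaphenazole defining 100% inhibition. Substrate Luciferin-H is used at 100uM, equal to its KM; enzyme at 10nM in 25mM KPO4, 60 min at 37C with NADPH regeneration.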

[6] = molecular target: Cytochrome P450 2D6 (Homo sapiens) (UniProt P10635); assay: qHTS Assay for Inhibitors and Substrates of Cytochrome P450 2D6 (AID 891); also: potency is read from the fitted curve at half-maximal effect; nearly all actives have a fitted effect of over 60% in size
Outline: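 Human CYP2D6 (5 nM) with 30 uM Luciferin-ME EGE (at Km) in 100 mM KPO4, compound preincubated 10 min, then NADPH regeneration system for 60 min at room temperature. Luciferin read by luminescence; normalized to 1.43 uM quinidine.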

[7] = molecular target: Cytochrome P450 2C19 (Homo sapiens) (UniProt P33261); assay: qHTS Assay for Inhibitors and Substrates of Cytochrome P450 2C19 (AID 899); also: potency is read from the fitted curve at half-maximal effect; nearly all actives have a fitted effect of over 60% in size
Outline: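 5nM enzyme + 10uM Luciferin-H EGE (=KM), 50mM KPO4; cpd pin-transferred, 10 min 37C; NADPH regen, 60 min 37C; stopped w/ luciferin detection reagent, 20 min; luminescence. Normalized to 57uM ketoconazole (AC100).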

[8] = qHTS for Inhibitors of Plasmodium falciparum (DD2) proliferation (AID 504314);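 also: parasite DNA measured by SYBR Green fluorescence after red cell lysis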
Outline: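 Fluorescence read-out (ex 485/em 535 nm) of SYBR Green-stained parasite DNA quantifies intraerythrocytic growth. Cultures at 0.3% parasitemia and 2.5% hematocrit were treated for 72 h; data normalized to DMSO and 0.29 uM artemisinin wells.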

[9] = qHTS for Inhibitors of Plasmodium falciparum (GB4) proliferation (AID 504315); also: nearly all actives have a fitted effect of over 50% in size
Outline: (§1)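 Erythrocytes infected with P. falciparum line (0.3% parasitemia, 2.5% hematocrit final) incubated with compounds 72 h at 37 °C, 5% CO2; SYBR Green lysis buffer added, fluorescence read next day. Normalized to 0.29 uM artemisinin and DMSO.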

[10] = qHTS for Inhibitors of Plasmodium falciparum (7G8) proliferation (AID 504316); also: series mostly up to about 6.7 µM; nearly all actives have a fitted effect of over 65% in size
Outline: as §1

[11] = qHTS for Inhibitors of Plasmodium falciparum (CP250) proliferation (AID 504320)
Outline: as §1

Sequence of Cytochrome P450 3A4 (Homo sapiens) (P08684 whole entry, looked up): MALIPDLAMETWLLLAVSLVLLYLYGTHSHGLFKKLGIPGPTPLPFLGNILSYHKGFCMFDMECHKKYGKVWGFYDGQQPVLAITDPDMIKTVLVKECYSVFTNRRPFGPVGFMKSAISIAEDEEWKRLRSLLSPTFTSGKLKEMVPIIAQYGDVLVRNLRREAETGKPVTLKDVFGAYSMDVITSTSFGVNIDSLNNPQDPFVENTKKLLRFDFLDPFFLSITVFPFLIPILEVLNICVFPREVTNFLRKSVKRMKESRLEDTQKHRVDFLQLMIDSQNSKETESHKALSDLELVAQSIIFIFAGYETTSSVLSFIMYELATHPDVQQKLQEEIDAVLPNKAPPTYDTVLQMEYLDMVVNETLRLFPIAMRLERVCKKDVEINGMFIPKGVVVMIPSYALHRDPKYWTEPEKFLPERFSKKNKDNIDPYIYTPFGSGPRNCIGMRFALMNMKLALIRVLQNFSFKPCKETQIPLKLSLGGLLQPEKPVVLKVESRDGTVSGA
Sequence of 3',5'-cyclic-AMP phosphodiesterase 4B (Homo sapiens) (Q07343 whole entry, looked up): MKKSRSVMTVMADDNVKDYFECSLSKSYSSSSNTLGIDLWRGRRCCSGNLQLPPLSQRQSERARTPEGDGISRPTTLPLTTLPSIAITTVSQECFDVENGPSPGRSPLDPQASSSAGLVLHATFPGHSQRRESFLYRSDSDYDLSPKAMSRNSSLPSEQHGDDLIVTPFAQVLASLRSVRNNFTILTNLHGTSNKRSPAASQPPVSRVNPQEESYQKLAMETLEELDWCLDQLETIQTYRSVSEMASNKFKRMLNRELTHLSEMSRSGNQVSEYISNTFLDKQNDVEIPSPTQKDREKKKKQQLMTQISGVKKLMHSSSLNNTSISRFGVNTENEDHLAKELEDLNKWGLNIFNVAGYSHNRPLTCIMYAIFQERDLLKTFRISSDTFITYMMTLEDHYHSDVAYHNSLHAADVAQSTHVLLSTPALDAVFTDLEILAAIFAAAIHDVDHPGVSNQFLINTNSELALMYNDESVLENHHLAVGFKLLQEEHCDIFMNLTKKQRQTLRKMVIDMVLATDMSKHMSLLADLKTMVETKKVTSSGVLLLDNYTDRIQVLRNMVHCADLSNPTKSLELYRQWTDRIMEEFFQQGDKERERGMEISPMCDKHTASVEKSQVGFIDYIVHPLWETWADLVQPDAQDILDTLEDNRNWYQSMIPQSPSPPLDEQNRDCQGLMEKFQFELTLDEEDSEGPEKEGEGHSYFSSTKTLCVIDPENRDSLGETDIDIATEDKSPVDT
Sequence of Cytochrome P450 2C19 (Homo sapiens) (P33261 whole entry, looked up): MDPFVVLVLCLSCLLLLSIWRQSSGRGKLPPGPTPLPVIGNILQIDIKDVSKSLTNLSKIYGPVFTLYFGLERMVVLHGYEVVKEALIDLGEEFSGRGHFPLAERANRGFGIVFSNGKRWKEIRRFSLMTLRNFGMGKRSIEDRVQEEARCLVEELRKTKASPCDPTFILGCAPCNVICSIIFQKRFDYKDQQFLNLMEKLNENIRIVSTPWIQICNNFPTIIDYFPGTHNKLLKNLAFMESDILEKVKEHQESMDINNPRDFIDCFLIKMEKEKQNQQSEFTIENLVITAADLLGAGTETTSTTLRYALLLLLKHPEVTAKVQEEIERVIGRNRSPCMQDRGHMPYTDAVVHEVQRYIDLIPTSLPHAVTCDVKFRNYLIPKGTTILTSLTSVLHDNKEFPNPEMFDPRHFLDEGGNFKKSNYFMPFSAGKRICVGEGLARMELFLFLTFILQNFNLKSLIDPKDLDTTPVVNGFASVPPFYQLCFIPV
Sequence of Cytochrome P450 2C9 (Homo sapiens) (P11712 whole entry, looked up): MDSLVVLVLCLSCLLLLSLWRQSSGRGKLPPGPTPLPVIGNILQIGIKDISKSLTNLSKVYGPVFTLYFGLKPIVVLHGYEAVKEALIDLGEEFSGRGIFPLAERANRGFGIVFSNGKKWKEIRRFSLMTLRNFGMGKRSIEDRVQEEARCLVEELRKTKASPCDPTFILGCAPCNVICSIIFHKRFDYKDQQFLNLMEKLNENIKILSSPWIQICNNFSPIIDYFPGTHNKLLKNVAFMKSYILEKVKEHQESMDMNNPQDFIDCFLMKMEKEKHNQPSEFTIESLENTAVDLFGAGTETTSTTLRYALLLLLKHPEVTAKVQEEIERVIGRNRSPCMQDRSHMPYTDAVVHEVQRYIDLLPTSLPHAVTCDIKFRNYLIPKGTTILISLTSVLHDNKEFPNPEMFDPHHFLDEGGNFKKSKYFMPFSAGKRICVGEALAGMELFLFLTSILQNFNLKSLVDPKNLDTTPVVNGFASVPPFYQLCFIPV
Sequence of Cytochrome P450 2D6 (Homo sapiens) (P10635 whole entry, looked up): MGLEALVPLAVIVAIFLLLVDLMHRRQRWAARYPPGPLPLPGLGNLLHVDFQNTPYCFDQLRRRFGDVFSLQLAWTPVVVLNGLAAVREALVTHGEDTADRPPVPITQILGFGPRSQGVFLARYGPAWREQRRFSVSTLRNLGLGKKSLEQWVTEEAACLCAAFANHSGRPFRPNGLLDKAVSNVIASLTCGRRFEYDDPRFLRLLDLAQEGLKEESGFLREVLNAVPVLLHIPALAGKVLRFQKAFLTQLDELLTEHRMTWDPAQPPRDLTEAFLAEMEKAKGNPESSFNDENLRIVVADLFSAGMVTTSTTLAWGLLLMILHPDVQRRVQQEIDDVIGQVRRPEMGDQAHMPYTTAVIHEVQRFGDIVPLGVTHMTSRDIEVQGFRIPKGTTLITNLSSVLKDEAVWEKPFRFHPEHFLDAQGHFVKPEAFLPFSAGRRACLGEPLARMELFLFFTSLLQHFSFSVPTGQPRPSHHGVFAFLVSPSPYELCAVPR

Question: With COC(=O)[C@@]1(Cc2ccc(F)cc2)[C@H]2c3cc(C(=O)N4CCCC4)n(Cc4ccc(C)c(F)c4F)c3C[C@H]2CN1C(=O)c1ccccc1 as the molecule, how does the Potency [1] read?
Answer: inactive

Question: And the Potency [2]?
Answer: 2510 nM (active)

Question: What about the Potency [3] of the same molecule?
Answer: inactive

Question: Which Potency [1] does the source give for COC(=O)N[C@H](c1ccccc1)[C@@]1(C)C[C@@H]1[C@@H](C)C(=O)Nc1ccc2ccccc2c1 here?
Answer: inactive

Question: What about the Potency [4] of the same molecule?
Answer: inactive

Question: And the Potency [5]?
Answer: 3980 nM (active)

Question: And the Potency [2]?
Answer: 199 nM (active)

Question: And the Potency [3]?
Answer: inactive

Question: And the Potency [6]?
Answer: 31.6 nM (active)

Question: What about the Potency [7] of the same molecule?
Answer: 3160 nM (active)

Question: Which Potency [1] does the source give for O=C(NCCc1c[nH]c2ccccc12)[C@H]1C[C@@H]1[C@H](NP(=O)(c1ccccc1)c1ccccc1)c1ccccc1 here?
Answer: inactive

Question: What about the Potency [4] of the same molecule?
Answer: inactive

Question: What about the Potency [5] of the same molecule?
Answer: 2000 nM (active)

Question: And the Potency [2]?
Answer: 1580 nM (active)

Question: And the Potency [3]?
Answer: inactive

Question: What about the Potency [7] of the same molecule?
Answer: 1260 nM (active)

Question: For COCCN1C(=O)N[C@@H](c2cccs2)C(C(C)=O)=C1C, which Potency [8] is on record?
Answer: inactive

Question: And the Potency [9]?
Answer: inactive

Question: And the Potency [10]?
Answer: inactive

Question: And the Potency [11]?
Answer: inactive

Question: For O=C(N[C@@H](c1ccccc1)[C@@H]1C[C@H]1C(=O)O)OCc1ccccc1, which Potency [1] is on record?
Answer: inactive

Question: And the Potency [4]?
Answer: inactive

Question: For C[C@@]1(C(NC(=O)c2ccccc2)c2ccc(-c3ccccc3)cc2)C[C@H]1C1CCCCC1 (some centres undefined), which Potency [4] is on record?
Answer: inactive

Question: What does the source list for COC(=O)CCC(=O)OC1(C)C(=O)C2=CN(CCN3CCOCC3)C(c3ccc(OC)cc3)=CC2=C(Br)C1=O (centres undefined)?
Answer: Potency [8]: inactive; Potency [9]: inactive; Potency [10]: inactive; Potency [11]: inactive

Question: Which Potency [1] does the source give for COC(=O)[C@@]1(Cc2ccc(OC)cc2)[C@H]2c3cc(C(=O)N4CCCC4)n(CCSCCO)c3C[C@H]2CN1C(=O)c1ccccc1 here?
Answer: inactive

Question: What about the Potency [4] of the same molecule?
Answer: inactive

Question: What does the source list for CC1(OC(=O)CCc2ccccc2)C(=O)C=C2C=C(c3ccc(C#N)cc3)N(Cc3ccccc3)C=C2C1=O (centres undefined)?
Answer: Potency [8]: inactive; Potency [9]: inactive; Potency [11]: inactive

Question: What does the source list for O=C(Nc1ccc2ccccc2c1)[C@@H]1C[C@H]1[C@@H](NP(=O)(c1ccccc1)c1ccccc1)c1ccccc1?
Answer: Potency [1]: inactive; Potency [4]: inactive

Question: Which Potency [1] does the source give for COC(=O)[C@@H]1C[C@H]1[C@@H](NC(=O)c1cccnc1)c1ccccc1 here?
Answer: inactive

Question: What about the Potency [4] of the same molecule?
Answer: inactive

Question: And the Potency [3]?
Answer: inactive

Question: What does the source list for CCCC/C=C/C(NC(=O)c1ccco1)c1ccccc1 (centres undefined)?
Answer: Potency [1]: inactive; Potency [4]: inactive; Potency [3]: inactive

Question: What does the source list for COC(=O)C1=C(C)N(Cc2ccccc2)C(=O)NC1c1ccco1 (centres undefined)?
Answer: Potency [8]: inactive; Potency [9]: inactive; Potency [10]: inactive; Potency [11]: inactive

Question: For C=C(CC1([C@@H](NP(=O)(c2ccccc2)c2ccccc2)[C@H]2C[C@@H]2CCN(C(=O)OCC)S(=O)(=O)c2ccc(C)cc2)CC1)c1ccccc1, which Potency [1] is on record?
Answer: inactive

Question: What about the Potency [4] of the same molecule?
Answer: inactive

Question: What about the Potency [2] of the same molecule?
Answer: 1580 nM (active)

Question: And the Potency [3]?
Answer: inactive

Question: Which results are given for COC(=O)[C@@]1(Cc2ccc(F)cc2)[C@H]2c3cc(C(=O)N(C)C)n(CCc4c[nH]c5ccc(OC)cc45)c3C[C@H]2CN1C(=O)c1ccccc1?
Answer: Potency [1]: inactive; Potency [4]: inactive

Question: With COC(=O)[C@H]1C[C@@H]1[C@H](NC(=O)c1cccnc1)c1ccccc1 as the molecule, how does the Potency [1] read?
Answer: inactive

Question: What about the Potency [4] of the same molecule?
Answer: inactive

Question: What about the Potency [2] of the same molecule?
Answer: 5010 nM (active)

Question: And the Potency [3]?
Answer: inactive
